# Measured values reported in PubChem BioAssay (NCI).
# Compounds without any hit were thinned out: in the full panel of roughly 79,000, 15% have a hit. A number with no mark means an inactive call. Active and inactive are the calls of the source. Cut-off read from the data, not from the text of the source: active = growth inhibition above about 70%; inactive = the rest.
# Columns and labels:
# [1] = NCI Yeast Anticancer Drug Screen. Data for the rad50 strain (AID 155);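 note: 0% = growth of vehicle-only cultures of the same strain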; conditions: S. cerevisiae rad50 strain growth inhibition, hits give high values
# Outline: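 Relative growth inhibition (compound vs vehicle) was measured in yeast with a defined repair-gene alteration.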
# [2] = NCI Yeast Anticancer Drug Screen. Data for the mec2-1 strain (AID 157); conditions: S. cerevisiae mec2-1 strain, hits give high values
# Outline: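 Mutant yeast (mec2-1) grown with compound; growth inhibition relative to vehicle control reported.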
# [3] = NCI Yeast Anticancer Drug Screen. Data for the sgs1 mgt1 strain (AID 161);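 note: 0% = growth of cultures given vehicle only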; conditions: S. cerevisiae sgs1 mgt1 strain, hits give high values
# Outline: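 Growth of a repair-deficient yeast mutant was monitored after compound treatment and expressed as inhibition relative to vehicle-treated cultures.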
# [4] = NCI Yeast Anticancer Drug Screen. Data for the cln2 rad14 strain (AID 165);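 note: 0% = growth equal to vehicle treated cultures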; conditions: S. cerevisiae cln2 rad14 strain, hits give high values
# Outline: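 Readout is yeast growth inhibition versus vehicle-treated controls, using a strain with cln2 and rad14 alterations exposed to compound.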
# [5] = NCI Yeast Anticancer Drug Screen. Data for the bub3 strain (AID 167); conditions: S. cerevisiae bub3 mutant strain, hits give high values
# Outline: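 Screening used yeast with an engineered genetic alteration affecting cell cycle control. Compound-exposed cultures were compared with vehicle cultures, and reduced growth was taken as inhibition.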
# [6] = NCI Yeast Anticancer Drug Screen. Data for the mlh1 rad18 strain (AID 175); conditions: S. cerevisiae mlh1 rad18 strain growth inhibition, hits give high values
# Outline: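 Genetically defined yeast (DNA repair-deficient) exposed to compounds; growth inhibition determined relative to vehicle.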
# [7] = at 5.0 µM (retest, dose inferred, filed as 0.5)
# [8] = at 50.0 µM (retest, dose inferred, filed as 5.0)
SMILES,"growth inhibition [1, 7]","growth inhibition [1, 8]",growth inhibition ([1]; at 50.0 µM),"growth inhibition [2, 7]","growth inhibition [2, 8]",growth inhibition ([2]; at 50.0 µM),"growth inhibition [3, 7]","growth inhibition [3, 8]",growth inhibition ([3]; at 50.0 µM),"growth inhibition [4, 7]","growth inhibition [4, 8]",growth inhibition ([4]; at 50.0 µM),"growth inhibition [5, 7]","growth inhibition [5, 8]",growth inhibition ([5]; at 50.0 µM),"growth inhibition [6, 7]","growth inhibition [6, 8]",growth inhibition ([6]; at 50.0 µM)
COc1ccc2cc(C(=O)CCCC(C)C(=O)O)ccc2c1 (centres undefined),0%,-9%,74.6% (active),-9%,-11%,-7.85%,0%,38%,2.85%,-3%,-22%,-48%,-4%,-9%,3.55%,-12%,-4%,2.95%
CN(C)c1ccc2c(c1)N(C)c1ccccc1C2(Cl)c1ccccc1 (centres undefined),96% (active),99% (active),99.2% (active),99% (active),100% (active),99.5% (active),90% (active),99% (active),99.3% (active),70% (active),98% (active),99.2% (active),89% (active),99% (active),99.3% (active),95% (active),99% (active),99.4% (active)
COc1ccc(N=C2C(=S)N(c3ccc(OC)cc3)/C(=N/S(=O)(=O)c3ccccc3)N2c2ccccc2)cc1,10%,18%,8.6%,9%,23%,-4.1%,-23%,0%,5.7%,-11%,3%,11.2%,-13%,11%,1.65%,14%,16%,14%
CC/C(=C(/CC)c1ccc(O)cc1)c1ccc([O-])cc1.CC/C(=C(/CC)c1ccc(O)cc1)c1ccc([O-])cc1.O=C([CH-]C(=O)c1ccccc1)c1ccccc1.O=C([CH-]C(=O)c1ccccc1)c1ccccc1.[Ti+4],64%,95% (active),88.8% (active),60%,97% (active),92% (active),74% (active),98% (active),92.8% (active),56%,96% (active),91.5% (active),78% (active),98% (active),90.2% (active),80% (active),93% (active),89% (active)
Cc1ccc(S(=O)(=O)Nn2c(S)c(C#N)c(-c3ccc([N+](=O)[O-])cc3)c(C#N)c2=O)cc1,25%,59%,49.6%,8%,35%,46.6%,24%,78% (active),72.3% (active),43%,43%,29.8%,45%,65%,54.6%,19%,46%,59%
COC12C(COC(N)=O)C3=C(C(=O)C(C)=C(N)C3=O)N1CC1C2N1C(=O)c1ccc(Cl)cc1 (centres undefined),12%,57%,43.3%,15%,75% (active),50.1%,20%,81% (active),65.5%,3%,72% (active),46.4%,3%,50%,43.4%,25%,86% (active),71.1% (active)
CS(=O)(=O)OCCN(CCOS(C)(=O)=O)c1ccc(C=Nc2ccc3oc(=O)ccc3c2)cc1,32%,97% (active),52.1%,35%,95% (active),77.1% (active),22%,86% (active),65.2%,13%,77% (active),22.4%,-4%,14%,40.1%,72% (active),97% (active),88.7% (active)
c1ccc(-c2cc(N3CCCCC3)c(-c3ccccc3)o2)cc1,-1%,11%,21.4%,9%,14%,1.1%,8%,28%,44.4%,1%,0%,-5.7%,7%,12%,85.4% (active),15%,43%,25.1%
CN(C)C(=O)N(C)/N=C/c1ccc([N+](=O)[O-])o1,10%,56%,80.3% (active),1%,21%,53.5%,8%,68%,90.8% (active),4%,30%,42.2%,5%,42%,40%,21%,68%,89.5% (active)
COC(=O)CCC(C)C1CCC2C3CCC4CC(SC(=N)N)CCC4(C)C3CC(O)C12C (centres undefined),95% (active),99% (active),99.1% (active),23%,99% (active),99.7% (active),98% (active),99% (active),99.7% (active),63%,99% (active),99.2% (active),99% (active),99% (active),99.3% (active),84% (active),99% (active),99.4% (active)
CO[C@H]1CC[C@@]2(C)C(=CC[C@H]3[C@@H]4C[C@H](OC(C)=O)C[C@@]4(C)CC[C@@H]32)C1,4%,43%,26.4%,2%,26%,17.8%,1%,24%,38.3%,2%,28%,86.7% (active),1%,19%,13.3%,0%,23%,34.9%
CCCCOc1ccc(CN2CCOC2=O)cc1,3%,8%,38.6%,7%,12%,17.8%,4%,4%,10.6%,5%,9%,28.3%,7%,7%,6.3%,0%,3%,55.4%
Nc1ccc2c(c1)CN1C(=O)c3ccccc3C1=N2,24%,54%,67.3%,8%,22%,34.6%,-3%,12%,5.55%,23%,18%,36.6%,3%,19%,22.4%,11%,19%,46%
CCCn1cnc2c(SCc3ccc(Cl)cc3Cl)nc(N)nc21,12%,14%,97.1% (active),12%,12%,97.2% (active),13%,15%,97% (active),12%,-9%,97.2% (active),13%,16%,97.5% (active),11%,12%,95.7% (active)
COc1ccc2c(c1)C(=O)C[C@@H]1[C@](C)(C#N)CCC[C@]21C,3%,31%,47.1%,3%,2%,-4.95%,3%,19%,33.4%,5%,10%,-2.7%,5%,34%,69.8%,7%,13%,47.7%
CC(=O)OC1=Cc2ccccc2C(c2ccccc2)c2ccccc21 (centres undefined),-10%,29%,14.3%,-3%,31%,9.55%,2%,18%,16.5%,20%,37%,10.7%,8%,20%,14.3%,11%,53%,18.3%
CCC(CC)COC(=O)c1cccnc1,1%,99% (active),97.7% (active),-19%,99% (active),99.1% (active),0%,99% (active),98.2% (active),-4%,99% (active),96.9% (active),-6%,98% (active),97.8% (active),0%,98% (active),97.5% (active)
COC(=O)C1CCC(=O)N1C(c1ccc(OC)cc1)c1cc(OC)c(OC)c(OC)c1 (centres undefined),27%,45%,-33.5%,21%,15%,8.55%,32%,42%,1.95%,46%,40%,-7.4%,43%,41%,-8.55%,17%,20%,-10.2%
